Source: PubChem (National Center for Advancing Translational Sciences (NCATS))
MCF10A rereplic: A quantitative high throughput screen for small molecules that induce DNA re-replication in MCF 10a normal breast cells; MCF 10A DNA re-replication, Hoechst nuclear intensity, 48 h; Potency, µM (doses to about 46.1 µM), without a hit: at the highest dose activity, positive = re-replication, actives largely listed as activators; hit rate 2.9% among 350,000; AID 624296, 2012; further: potency means the concentration at half of the fitted maximal effect; % of control where 0% means no effect; nearly all actives have a fitted effect of over 50% in size
SW480 rerep: A quantitative high throughput screen for small molecules that induce DNA re-replication in SW480 colon adenocarcinoma cells; hit rate 1.8% among 340,000; AID 624297, 2012; Potency, µM (doses to about 46.1 µM), inactives show top-dose re-replication activation, usual class: activators; SW480 DNA re-replication, Hoechst DNA content imaging, 48 h; further: potency means the concentration at half of the fitted maximal effect; % of control where 0% means no effect; nearly all actives have a fitted effect of over 55% in size
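Cells (250 per well) received 23 nL compound or DMSO by pin tool and were kept 48 hr at 37 C, 5% CO2. Nuclei were then stained with Hoechst for 40 min and scanned for DNA content.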
IL1B secr inh: qHTS for Inhibitors of Inflammasome Signaling: IL-1-beta AlphaLISA Primary Screen | THP-1 LPS/ATP IL-1B secretion, AlphaLISA, 16 h; hits give low values | activity change, % at 57.5 µM | hit rate 4.7% among 360,000 | AID 743279, 2014; in the data active means activity change below about -50%; inconclusive means mostly about -30% to -49%; further: on the % scale 0 is the no-effect control and ±100 the full control effect
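Secreted IL-1B measured by AlphaLISA bead assay after 16 h compound exposure of THP-1 cells; compounds (final up to 57.5 uM) added 1 h before LPS (250 ng/mL) and ATP (1.25 mM) stimulation; lower signal means less secretion.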
RORg inh: qHTS for inhibitors of ROR gamma transcriptional activity; Nuclear receptor ROR-gamma (Mus musculus), P51450; Drosophila S2 Gal4-RORgamma UAS-luciferase reporter, 20 h; Potency, µM (top dose mostly 53.6 µM), for the others: top-dose activity change, negative = inhibition, usual class: inhibitors; hit rate 5.4% among 310,000; AID 2551, 2010; further: potency means the concentration at half of the fitted maximal effect; on the % scale 0 is the no-effect control and ±100 the full control effect; nearly all actives have a fitted effect of over 60% in size
Target sequence (P51450 whole entry, looked up, the tested form may be a part): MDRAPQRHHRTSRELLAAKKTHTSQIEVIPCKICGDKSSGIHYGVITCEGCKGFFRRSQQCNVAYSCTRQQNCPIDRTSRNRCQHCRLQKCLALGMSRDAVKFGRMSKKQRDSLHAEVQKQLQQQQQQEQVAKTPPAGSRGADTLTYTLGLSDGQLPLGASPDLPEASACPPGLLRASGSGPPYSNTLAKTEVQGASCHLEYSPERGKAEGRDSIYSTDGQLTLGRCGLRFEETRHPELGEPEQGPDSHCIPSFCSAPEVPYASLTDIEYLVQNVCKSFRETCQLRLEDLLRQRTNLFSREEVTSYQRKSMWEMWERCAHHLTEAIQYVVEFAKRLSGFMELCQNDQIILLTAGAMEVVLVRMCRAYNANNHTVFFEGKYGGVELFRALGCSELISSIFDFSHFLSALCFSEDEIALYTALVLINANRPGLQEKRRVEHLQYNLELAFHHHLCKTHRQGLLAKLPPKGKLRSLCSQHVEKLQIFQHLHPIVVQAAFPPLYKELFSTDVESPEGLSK
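A Gal4/UAS one-hybrid system in insect cells: metallothionein-promoter Gal4–ROR gamma fusion plus Photinus luciferase reporter. Copper sulfate 700 uM final, 20 hr ambient incubation, luminescent detection after 10 min with reagent.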
VP16 counter: VP16 counterscreen qHTS for inhibitors of ROR gamma transcriptional activity; Potency, µM (top dose mostly 53.6 µM), without a hit: top-dose activity, negative = inhibition, hits mostly inhibitors; hit rate 3.5% among 310,000; Drosophila S2 Gal4-VP16 UAS-luciferase, luminescence, 20 h; AID 2546, 2010;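 further: Gal4-VP16 expression switched on by copper sulfate through the metallothionein promoter; potency means the concentration at half of the fitted maximal effect; on the % scale 0 is the no-effect control and ±100 the full control effect; nearly all actives have a fitted effect of over 50% in size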
An asterisk follows results filed as active; ? = inconclusive; · = no result shown; [ ] = another dose, or the depositor's remark. Sampled rows, rich in hits. Any-hit rate of the full collection: about 11%. Unless noted, the call rests on the fitted dose curve; in most records, active means well fitted curve in the direction sought with a large enough effect; inconclusive means small, poorly fitted or top-dose-only effect, or another doubt; inactive means no such curve, though single readings can be large; an effect the other way counts as inactive or inconclusive.

SMILES | MCF10A rereplic | SW480 rerep | IL1B secr inh | RORg inh | VP16 counter
CC(=O)Nc1ccc(NC(=O)CC(C)n2ccnc2)cc1 (stereo not given) | -0.4% | -0.1% | 14.1 | 0.4% | -5.1%
O=C(Nc1ccc(F)cc1)c1oc2ccccc2c1NC(=O)C1CC1 | 3.9% | -55.3% | -23.7 | 6.6% | -7.2%
Cc1c(NC(=O)C(C)OC(=O)c2ncc(Cl)c(Cl)c2Cl)c(=O)n(-c2ccccc2)n1C (stereo not given) | -1.8% | -39.6% | -72.4* | · | ·
CCOC(=O)/C=C/C(=O)Nc1ccc(Oc2ccccc2)cc1 | 16.4µM* | 18.1% | -72.6* | ? | 0.2%
CCOc1ccc(-c2nnc(NC(=O)Cc3cc(OC)c(OC)c(OC)c3)o2)cc1 | 4.3% | -31.6% | 0.0 | 11.2µM* | ?
COc1cc(/C=C2\COC/C(=C\c3cc(OC)c(OC)c(OC)c3)C2=O)cc(OC)c1OC | ? | ? | -98.7* | 3.16µM* | 5.01µM*
CCCOc1ccc(C(=O)NNC(=S)NC(=O)c2cc(-c3ccccc3)nc3ccccc23)cc1 | 2.9% | 6.3% | 5.1 | 7.08µM* | -17.5%
Cc1cccn2c(=O)c3cc(C(N)=S)c(=N)n(CCCN4CCOCC4)c3nc12 | ? | 8.2µM* | -13.8 | -22.2% | 2.7%
COc1ccc(-c2nnc(SCC(=O)Nc3nncs3)o2)cc1 | 1.1% | 1.4% | 5.0 | 7.08µM* | 8.91µM*
Cc1ccc(N2C=Nc3ccc(C)c4nc(C)cc2c34)cc1 | 17.0% | ? | -51.6* | -17.1% | 14.9%
O=C(O)CCCCCN1C(=O)/C(=C\c2ccncc2)SC1=S | ? | -2.6% | -99.3* | 12.6µM* | 10µM*
O=C(O)c1cc([N+](=O)[O-])c(Sc2nc3ccccc3[nH]2)c([N+](=O)[O-])c1 | 0.9% | ? | -7.3 | ? | 3.3%
COc1cc(/C=C2/C(=O)CNC2=O)ccc1O | -15.4% | -0.2% | 25.5 | 5.2% | 0.8%
O=C(CN1CCOCC1)Nc1ccccc1Sc1ccc(Cl)cc1 | ? | -1.7% | -59.0* | 14.8% | 3.3%
COc1ccc(-c2cccc(-c3nc4ccc(Cl)cn4c3NC3CCCCC3)c2)cc1 | 14.6µM* | ? | -13.1 | · | ·
COc1ccc(CCC(=O)N2CCN(S(=O)(=O)c3ccc(OC(F)(F)F)cc3)CC2)cc1 | 3.8% | -0.6% | -7.2 | · | ·
COc1ccc(OC)c(NC(=O)C(C#N)=Cc2ccco2)c1 | 4.6% | -3.3% | 2.9 | · | ·
CC(C)c1ccccc1NC(=S)NCC1(N(C)C)CCCCC1 | 9.8% | 4.4% | -24.7 | 15.8µM* | ?
C[C@H](CO)N1C[C@H](C)[C@@H](CN(C)Cc2ccccc2)Oc2c(NC(=O)C3CCCCC3)cccc2C1=O | 16.3% | -1.5% | -71.7* | · | ·
CCOC(=O)/C=C/C(=O)Nc1cc(S(=O)(=O)Nc2ccc(OC)cc2)ccc1N1CCOCC1 | ? | 16.4µM* | -107.0* | · | ·
CC1C(=O)N2CCCc3cc(NC(=O)COc4ccccc4)cc1c32 (stereo not given) | 8.1% | -6.6% | 11.7 | · | ·
C=CCn1c(CCn2c3ccccc3c3ccccc32)n[nH]c1=S | 5.7% | -39.6% | 0.0 | 3.98µM* | 3.16µM*
CC(=O)c1c(C)[nH]c(C(=O)NCCc2ccc(Cl)cc2)c1C | 3.66µM* | -15.0% | -1.0 | 31.9% | -1.9%
Cc1ccc(SCCNC(=S)Nc2ccc(C)cc2C)cc1 | ? | 17.4% | 0.0 | 3.55µM* | 7.94µM*
O=C(Nc1ccc(S(=O)(=O)N2CCOCC2)cc1)c1ccc([N+](=O)[O-])cc1Cl | ? | ? | 0.0 | 8.3% | -4.6%
SMILES | MCF10A rereplic | SW480 rerep | IL1B secr inh | RORg inh | VP16 counter
COc1ccc(CNC(=O)c2ccc3ccccc3n2)cc1 | 0.8% | -4.4% | 28.8 | 20.8% | 17.1%
O=C(/C=C/c1cccs1)NC(=S)NNC(=O)Cc1cccs1 | ? | 6.7% | 64.3 | 11.2µM* | ?
COc1ccc2nc(Nc3ccccc3OC)sc2c1 | 4.7% | 16.5% | -8.5 | ? | ?
COCCNC(=O)C1(C(F)(F)F)C/C(=C\Cc2ccccc2)CCCO1 (stereo not given) | · | · | · | -36.7% | ?
O=C(NCc1ccccc1C(F)(F)F)c1cccc2c1C(=O)c1ccc(N3CCC(N4CCCCC4)CC3)cc1S2(=O)=O | · | · | -103.4* | · | ·
CC(=O)OCC[C@H](NS(=O)(=O)OCC(Cl)(Cl)Cl)c1ccccc1 | 16.3% | -5.0% | -2.9 | -25.0% | -4.5%
O=c1c(-c2nc3ccccc3s2)cccn1Cc1ccccc1 | 5.17µM* | 11.6µM* | -1.3 | -9.7% | 0.0%
COc1cccc(/C=N/NC(=O)CN2CC(c3ccccc3)CC2=O)c1O (stereo not given) | ? | 7.31µM* | 92.2 | 0.562µM* | 1.26µM*
CCCCCN(C(=O)CCC(=O)OCc1ccccc1Cl)c1c(N)n(CCCC)c(=O)[nH]c1=O | -4.0% | 0.8% | 0.0 | 27.2% | 6.4%
Cc1ccc(NC(=O)COC(=O)c2c(-c3ccccc3)noc2C)cc1 | -1.7% | -8.0% | -1.5 | · | ·
CCCOc1ccc(-c2c(C(=O)N/N=C/c3ccc(C)cc3)nnn2-c2nonc2N)cc1 | ? | -23.4% | 14.9 | ? | -12.9%
CCOC(=O)C1(N(CC)CC)Sc2cc(C)ccc2NC1=O (stereo not given) | ? | ? | 35.0 | 8.1% | ?
CCc1sc(C(=O)N2CCN(C(=O)c3ccccc3)CC2)cc1C | 14.6% | -24.4% | ? | · | ·
Cc1cc(C)n(-c2nc(NCCN(C)C)c3c4c(sc3n2)CCCC4)n1 | ? | ? | -98.4* | -16.8% | -13.5%
CN(Cc1cccnc1)C(=O)c1cc(S(=O)(=O)Nc2ccccc2F)ccc1Cl | 8.7% | 10.0% | -5.4 | · | ·
CC(SCc1ccc(C(=O)O)o1)c1ccc(C(=O)O)o1 (stereo not given) | -3.9% | -6.9% | -7.5 | -18.0% | 0.8%
Cc1ccc(S(=O)(=O)CC(=O)N(CCCN2CCOCC2)c2nc3c(F)cccc3s2)cc1 | -8.0% | -4.0% | -17.2 | · | ·
CNS(=O)(=O)c1cccc(C(=O)NCC2(N3CCCCC3)CCCCC2)c1 | 3.5% | -7.0% | -1.3 | -0.7% | 7.9%
COC(=O)C1CC1C(NC(=O)[C@@H]1CCCN1)c1ccccc1 (stereo not given in full) | · | · | · | -15.1% | 0.1%
CN1CCN(CC(=O)N/N=C\c2c[nH]c3ccccc23)CC1 | 28.1% | 9.0% | · | ? | 22.4µM*
COc1ccccc1NS(=O)(=O)c1ccc(C(=O)NCCCN2CCOCC2)cc1 | -6.8% | 8.2µM* | 17.0 | · | ·
C[C@H]1CNC(=O)c2c(C(=O)N3CCN(C(=O)OC(C)(C)C)CC3)ncn21 | · | · | -26.9 | · | ·
CC(C)(C)NC(=O)C(c1ccccc1F)n1c(=O)c(-c2cc3ccccc3[nH]2)nc2ccccc21 (stereo not given) | · | · | 4.2 | · | ·
